One assay relates to Hek293T. The assay can be described thus: Primary qHTS to identify gynecologic anti-cancer compounds using libraries of approved drugs and bioactive compounds (AID 1345084). Further: nearly all actives have a fitted effect of over 55% in size. The following applies: Gynecologic cancer cell panel viability, ATPlite luminescence, 48 h, control line for the selectivity index; series mostly up to 57.5 µM. In outline:
(§1)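 Cytotoxicity screen measuring ATP content by luciferase luminescence. Each compound is applied at five concentrations for 48 h at 37 C with 5% CO2.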
(In qHTS, concentration-response curves come from the screen itself.)

A further assay relates to JEG-3. The assay is described as above. Particulars: Gynecologic cancer cell panel viability, ATPlite luminescence, 48 h; series mostly up to 57.5 µM. The gist of the method: as §1
The next assay deals with OV90. The assay is described as above. Particulars: Gynecologic cancer cell panel viability, ATPlite luminescence, 48 h; series mostly up to 57.5 µM. In outline: as §1
(In ATP-based viability assays light output follows the ATP content of the culture.)

In the next assay the test system is PA-1. The description is as above. The following applies: Gynecologic cancer cell panel viability, ATPlite luminescence, 48 h; series mostly up to 57.5 µM. The gist of the method:
as §1

Another assay relates to Tov112D. Described as above. Particulars: Gynecologic cancer cell panel viability, ATPlite luminescence, 48 h; series mostly up to 57.5 µM. The gist of the method:
as §1

Assay [1] is described as follows: Drug repurposing screens with cells derived from glioblastoma tumor samples (AID 1345199). Further: nearly all actives have a fitted effect of over 40% in size. Particulars: GBM patient neurospheres viability, ATP luminescence, 48 h. The gist of the method: (§2)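 Four patient lines of CD133+ GBM neurospheres were screened at several concentrations; hits were retested in those lines plus three slower-growing GBM lines, using 48-hour treatment and ATP-based viability.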

Another assay concerns astro. Described as above. The following applies: viability, ATP luminescence, 48 h; series mostly up to 45.9 µM. The gist of the method: as §2
A further assay relates to Tov-21-G. The assay can be described thus: Primary qHTS to identify gynecologic anti-cancer compounds using libraries of approved drugs and bioactive compounds (AID 1345084). Further: nearly all actives have a fitted effect of over 55% in size. The following applies: Gynecologic cancer cell panel viability, ATPlite luminescence, 48 h; series mostly up to 57.5 µM. The gist of the method:
as §1

Another assay relates to SKOV3. Described as above. The following applies: Gynecologic cancer cell panel viability, ATPlite luminescence, 48 h; series mostly up to 57.5 µM. In outline:
as §1

The mark [2] stands for this setting: at 45.9 µM (top of the series), tumour line B.
Setting [3] is: at 46.1 µM (top of the series), tumour line C.
Where [4] appears, read: at 45.9 µM (top of the series), tumour line D.
[5] abbreviates: at 20 µM (top of the series), tumour line C.
[6] abbreviates: at 21.2 µM (top of the series), tumour line B.
The mark [7] stands for this setting: at 21.2 µM (top of the series), tumour line D.
Setting [8] is: at 46 µM (top of the series), tumour line A.

Values joined by “and” are separate entries in the source; they are usually repeats but may differ in a detail not shown here. Equal values may be shown once. Results filed as inconclusive are left out. Where a structure was tested more than once in an assay, its records may differ in their call. Active and inactive are the calls of the source. The call rests on the fitted dose curve; in most records, active means well fitted curve in the direction sought with a large enough effect; inconclusive means small, poorly fitted or top-dose-only effect, or another doubt; inactive means no such curve, though single readings can be large; an effect the other way counts as inactive or inconclusive.
On the % scale 0 is the no-effect control and ±100 the full control effect; potency means the concentration at half of the fitted maximal effect.

On to `C[C@H]1[C@H]2CC[C@H]3[C@@H]4CC=C5C[C@@H](N(C)C)CC[C@]5(C)[C@H]4CC[C@]23CN1C`, for which the Potency result with Hek293T, with JEG-3, with PA-1, in the assay on Tov112D and with astro was “inactive” each time. Further, the Potency with OV90 is 15.8 µM (active). For the same compound, the activity, negative = cell killing was 0.435% (inactive) in assay [1] (setting [2]) and -23.5% (inactive) in [1] (setting [3]).

As to `O=C(CN1CCN(Cc2ccc3c(c2)OCO3)CC1)N1c2ccccc2Sc2ccccc21`, the Potency result in the assay on Hek293T, with JEG-3, in the assay on OV90, with PA-1, with Tov-21-G and with Tov112D was “inactive” each time.

In the case of `Cc1ccc(S(=O)(=O)NC(=O)NC2CCCC2)cc1`, the Potency result in the assay with Hek293T, in the assay on JEG-3, with OV90, in the assay on PA-1, in the assay with Tov-21-G and in the assay with Tov112D was “inactive” in each case. Moreover, the Potency result in the assay with astro is “inactive”. Besides, the activity, negative = cell killing is -10.4% (inactive) in [1] (setting [2]), -9.83% (inactive) in assay [1] (setting [4]) and -7.67% (inactive) in [1] (setting [3]).

Regarding `CNCCc1ccccn1`, the Potency result in the assay with Hek293T, in the assay on JEG-3, with OV90, with PA-1, in the assay on Tov-21-G and with Tov112D was “inactive” throughout. Also, the Potency entry in the assay with astro was “inactive”. In addition, the activity, negative = cell killing is -4.84% (inactive) in assay [1] (setting [5]), -4.42% (inactive) in [1] (setting [6]) and -9.97% (inactive) in assay [1] (setting [7]).

Take `COc1ccccc1N1CCN(CCCCNC(=O)c2ccc(-c3ccc(C(C)=O)cc3)cc2)CC1`: the Potency entry with Hek293T, in the assay on JEG-3, with OV90, in the assay on PA-1, in the assay on Tov-21-G and in the assay with Tov112D was “inactive” throughout.

As to `CCN(CC)CCOc1ccccc1C(=O)CCc1ccccc1`, the Potency result with Hek293T, in the assay with JEG-3, in the assay on PA-1, with SKOV3, with Tov-21-G and in the assay on Tov112D was “inactive” throughout. In addition, the Potency result in the assay with astro was “inactive”.

For `CCN(CC)CCOC(=O)C1(c2ccccc2)CCCC1`, the Potency result in the assay with Hek293T, with JEG-3, with PA-1, in the assay with SKOV3, in the assay on Tov-21-G and in the assay with Tov112D was “inactive” throughout. Besides, the activity, negative = cell killing is -21.1% (inactive) in assay [1] (setting [2]), -19.5% (inactive) in assay [1] (setting [4]) and -29.4% (inactive) in assay [1] (setting [3]).

As to `Nc1nc(N)c(-c2ccccc2)s1`, the Potency result in the assay with Hek293T, in the assay with JEG-3, in the assay on OV90, with SKOV3, in the assay on Tov-21-G and in the assay with Tov112D was “inactive” in each case. Further, the Potency result with astro was “inactive”. The activity, negative = cell killing is -11% (inactive) in assay [1] (setting [2]), 8.98% (inactive) in [1] (setting [4]), -29.6% (inactive) in [1] (setting [8]) and -25.4% (inactive) in assay [1] (setting [3]).

In the case of `Cc1ccc(-c2ncc(Cl)cc2-c2ccc(S(C)(=O)=O)cc2)cn1`, the Potency entry in the assay on Hek293T, in the assay on JEG-3, with OV90, in the assay on SKOV3, with Tov-21-G and with Tov112D was “inactive” in each case. The Potency result in the assay with astro was “inactive”. For the same compound, the results for the activity, negative = cell killing in assay [1] (setting [2]), in assay [1] (setting [4]) and in assay [1] (setting [3]) were -0.088% (inactive), -1.02% (inactive) and -0.632% (inactive), respectively.

Take `Cc1nc(-c2ccc(Cl)cc2)oc1COC(C)(C)C(=O)O`: the Potency result with Hek293T, with JEG-3, with PA-1, with SKOV3, in the assay on Tov-21-G and in the assay on Tov112D was “inactive” in each case. In addition, in the assay with astro, the Potency result was “inactive”. The results for the activity, negative = cell killing in assay [1] (setting [2]), in assay [1] (setting [4]) and in assay [1] (setting [3]) were -18.8% (inactive), -2.81% (inactive) and -9.1% (inactive), respectively.

On to `O=C(O)CCc1nc2ccccc2[nH]1`, for which the Potency entry in the assay on Hek293T, in the assay with JEG-3, in the assay with OV90, in the assay with SKOV3, in the assay on Tov-21-G and with Tov112D was “inactive” in each case. Also, the Potency entry in the assay with astro was “inactive”. Moreover, the activity, negative = cell killing in [1] (setting [2]) is -11.4% (inactive); in [1] (setting [4]), 5.36% (inactive); in assay [1] (setting [8]), -40.1% (inactive); in assay [1] (setting [3]) it was -13.5% (inactive).

For the compound `NS(=O)(=O)c1ccc(Cl)c(S(N)(=O)=O)c1`, the Potency entry in the assay with Hek293T, in the assay on JEG-3, in the assay on PA-1, in the assay with SKOV3, in the assay on Tov-21-G and in the assay with Tov112D was “inactive” throughout. Also, the Potency result in the assay with astro is “inactive”. In addition, the activity, negative = cell killing in assay [1] (setting [2]) was -6.27% (inactive); in [1] (setting [4]), -11.1% (inactive); in [1] (setting [8]) it was -23.6% (inactive); in [1] (setting [3]) it was 27.6% (inactive).

With `CCOC(=O)C(C#N)=C(c1ccccc1)c1ccccc1`, the Potency result in the assay on Hek293T, in the assay with JEG-3, in the assay on PA-1, in the assay with SKOV3, in the assay with Tov-21-G and with Tov112D was “inactive” each time. In addition, in the assay on astro, the Potency entry was “inactive”. Moreover, the activity, negative = cell killing was -12.8% (inactive) in assay [1] (setting [2]) and -4.23% (inactive) in assay [1] (setting [4]). Besides, in assay [1] (tumour line A), the Potency was 11.2 µM (active).

For `O=[N+]([O-])c1ccc(/C=N\O)o1`, the Potency entry in the assay with Hek293T, with JEG-3, in the assay with PA-1, in the assay with SKOV3, in the assay on Tov-21-G and with Tov112D was “inactive” in each case. The Potency result with astro is “inactive”. In addition, the activity, negative = cell killing in [1] (setting [2]) was -7.45% (inactive); in [1] (setting [4]), -31.7% (inactive); in assay [1] (setting [3]), 1.04% (inactive).

Regarding `O=C(NCCc1c[nH]c2ccccc12)c1cccnc1`, the Potency entry in the assay on Hek293T, in the assay with JEG-3, in the assay on PA-1, with SKOV3, in the assay on Tov-21-G and in the assay on Tov112D was “inactive” throughout. For the same compound, the Potency result with astro was “inactive”. Further, the activity, negative = cell killing in assay [1] (setting [2]) is -17.4% (inactive).

For `CC(=O)OCC(=O)[C@H]1CC[C@H]2[C@@H]3CCC4=CC(=O)CC[C@]4(C)[C@H]3CC[C@]12C`, the Potency result in the assay with Hek293T, with JEG-3, in the assay on OV90, in the assay with SKOV3, with Tov-21-G and in the assay with Tov112D was “inactive” in each case. Further, the Potency entry with astro was “inactive”. The activity, negative = cell killing in assay [1] (setting [3]) was -12.5% (inactive). In addition, the Potency in assay [1] (tumour line A) is 8.91 µM (active).

Consider `C=C[C@H]1CN2CC[C@H]1C[C@H]2[C@H](O)c1ccnc2ccc(OC)cc12`, for which the Potency entry with Hek293T, in the assay on JEG-3, with PA-1, in the assay with SKOV3, in the assay on Tov-21-G and in the assay with Tov112D was “inactive” each time. Besides, the Potency result in the assay with astro is “inactive”. The activity, negative = cell killing in [1] (setting [2]) is -17.2% (inactive) and -20.5% (inactive); in [1] (setting [3]), -25.6% (inactive) and -17.6% (inactive). Besides, the Potency in assay [1] (tumour line A) is 11.2 µM (active) and 17.8 µM (active).

On to `CC(O)Cn1cnc2c1c(=O)n(C)c(=O)n2C` (stereo not drawn), for which the Potency entry in the assay on Hek293T, in the assay with JEG-3, in the assay with OV90, in the assay with SKOV3, with Tov-21-G and in the assay with Tov112D was “inactive” throughout. Besides, the Potency result in the assay with astro is “inactive”. For the same compound, the activity, negative = cell killing in [1] (setting [5]) was 7.77% (inactive); in [1] (setting [6]), -9.45% (inactive); in [1] (setting [7]) it was -12.1% (inactive); in [1] (at 21.3 µM (top of the series), tumour line A), -14.4% (inactive).

For `CCOC(=O)c1c(N)sc2c1CCN(Cc1ccccc1)C2`, the Potency result in the assay with Hek293T, in the assay on JEG-3, in the assay on SKOV3, in the assay with Tov-21-G, in the assay on Tov112D and in the assay with astro was “inactive” each time. The activity, negative = cell killing in [1] (setting [3]) is -15.7% (inactive). For the same compound, the Potency in [1] (tumour line A) was 11.2 µM (active).

`CCN(CC)CCOC(=O)C(Cc1cccc2ccccc12)CC1CCCO1` (stereo not drawn): the Potency result with Hek293T, in the assay on JEG-3, in the assay with PA-1, in the assay with Tov-21-G and in the assay on Tov112D was “inactive” in each case. Also, the activity, negative = cell killing in assay [1] (setting [5]) is 6.25% (inactive); in assay [1] (setting [6]), -13.3% (inactive); in [1] (setting [7]), -13.7% (inactive). The Potency in [1] (tumour line A) is 11.2 µM (active).

As to `Oc1ccccc1C=NCc1ccccc1`, the Potency result in the assay on Hek293T, in the assay on JEG-3, with SKOV3, in the assay on Tov-21-G, in the assay on Tov112D and in the assay on astro was “inactive” throughout. Also, the activity, negative = cell killing in [1] (setting [2]) is -13.2% (inactive); in [1] (setting [4]), -14.3% (inactive); in [1] (setting [3]), -2.77% (inactive).

The values are drawn from PubChem BioAssay (NCATS).
